# ERK AVP inh – inhibitors of vasopressin-stimulated ERK signaling pathway | HEK293-V1b, vasopressin-stimulated pERK AlphaScreen | 0.99% of 72,000 active | Potency, µM (titrated, usually from 57.5 µM), inactives show top-dose activity, negative = inhibition, hits mostly inhibitors; further: on the % scale 0 is the no-effect control and ±100 the full control effect; nearly all actives have a fitted effect of over 55% in size
#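 Phosphorylated ERK1/2 detected via AlphaScreen bead proximity in lysates of V1b-expressing HEK293 cells given 25 nM vasopressin for 5 min after 30 min compound exposure (37 °C). AC50 from Hill equation; basal DMSO 0%, vasopressin 100%.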
# CRE Fsk mod – modulators of forskolin-stimulated CRE signaling in CHO cells | 2.5% of 71,000 active | Potency, µM (titrated, usually from 38.2 µM), inactives show at the highest dose activity change, negative = inhibition, actives largely listed as activators | CHO CRE-bla reporter (cAMP response element driving beta-lactamase), forskolin EC10, beta-lactamase ratio; active means well fitted activation curve with a large enough effect in the signal ratio, with a control signal flat, not every such curve was filed as active; inconclusive means small, poorly fitted or top-dose-only effect, or effect the other way, or a change in a side signal; the % refers to the signal ratio; further: % of control where 0% means no effect
#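 qHTS titration format; CRE-bla CHO reporter; stimulus EC10 NKH 477, a water-soluble forskolin. Read: CCF4 460/530 nm ratio. Potency expressed as AC50 for activators or inhibitors.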
# TSHR ag – activates the human thyroid stimulating hormone receptor; P16473; HEK293-CNG-TSHR cells (CNG channel as cAMP sensor), membrane potential dye, cAMP; Potency, µM (top dose mostly 57.1 µM), for the others: top-dose activation, hits mostly activators; 0.48% of 73,000 active; active means well fitted activation curve with a large enough effect in the main read-out, with a control signal flat, not every such curve was filed as active; inconclusive means small, poorly fitted or top-dose-only effect, or a change in a side signal; inactive means no such curve, though single readings can be large or run the other way; % of control where 0% means no effect;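 further: the control signal comes from parental cells without the receptor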
# Target sequence (P16473 whole entry, looked up): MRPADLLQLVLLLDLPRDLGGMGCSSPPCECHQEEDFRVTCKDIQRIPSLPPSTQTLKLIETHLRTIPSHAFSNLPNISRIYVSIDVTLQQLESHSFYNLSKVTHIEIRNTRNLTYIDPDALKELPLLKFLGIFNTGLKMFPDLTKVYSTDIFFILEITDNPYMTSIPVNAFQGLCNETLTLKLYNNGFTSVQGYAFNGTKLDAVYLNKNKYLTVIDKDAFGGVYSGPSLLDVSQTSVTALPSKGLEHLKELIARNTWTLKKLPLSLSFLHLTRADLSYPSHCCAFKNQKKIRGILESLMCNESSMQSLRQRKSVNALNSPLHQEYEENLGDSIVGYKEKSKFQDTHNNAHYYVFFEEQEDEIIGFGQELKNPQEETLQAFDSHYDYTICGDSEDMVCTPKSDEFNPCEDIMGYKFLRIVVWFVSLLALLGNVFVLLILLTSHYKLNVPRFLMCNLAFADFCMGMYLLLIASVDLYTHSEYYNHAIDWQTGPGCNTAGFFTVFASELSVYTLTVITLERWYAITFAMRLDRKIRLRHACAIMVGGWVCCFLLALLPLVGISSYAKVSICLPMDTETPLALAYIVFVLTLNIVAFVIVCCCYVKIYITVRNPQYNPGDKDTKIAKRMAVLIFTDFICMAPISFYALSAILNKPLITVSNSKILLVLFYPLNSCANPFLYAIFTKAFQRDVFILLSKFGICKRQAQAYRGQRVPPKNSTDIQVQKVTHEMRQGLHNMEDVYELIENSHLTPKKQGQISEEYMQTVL
#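 cAMP rise detected as CNG-channel membrane depolarization by fluorescent dye (emission 590 nm), 30 min after compound, following 60 min dye loading containing 100 uM RO 20-1724 at room temperature. Cells: TSHR/CNG HEK 293, with parental CNG HEK 293 as control.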
# HEK293 cAMP ctrl – counter-screen for TSHR agonists: cAMP increase in parental HEK293. parental HEK293 CNG cAMP sensor, membrane potential fluorescence. Potency, µM (doses to about 57.1 µM), without a hit: at the highest dose activation, actives largely listed as activators. 2.5% of 73,000 active; further: % of control where 0% means no effect; nearly all actives have a fitted effect of over 55% in size
#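 Parental HEK 293 cells stably expressing a modified CNG channel (no TSHR) report cAMP rise as membrane depolarization. Membrane potential dye with 100 uM RO 20-1724 was loaded for 60 min at room temperature, then compound added for 30 min; fluorescence read at 590 nm.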
# Tau filament bind – binders of human tau filaments | P10636 | recombinant tau filaments, thioflavin S fluorescence, 15 h; filaments grown with octadecylsulfate alongside compound | Potency, µM (doses to about 57.1 µM), inactives show at the top dose activity change, negative = inhibition | 2% of 71,000 active;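 further: on the % scale 0 is the no-effect control and ±100 the full control effect; actives lower thioflavin S fluorescence by blocking filaments or displacing dye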
#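 His-tagged recombinant human tau (exons 2, 3 and 10 included), 1 uM, was induced to fibrillize by 30 uM sodium octadecylsulfate with compound present. After 15 h at 37 C, thioflavine S fluorescence (ex 450, em 510 nm) was read.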
# * hit, by the source's call; i = inactive; ? = inconclusive; / = no result shown; ! = not active in a repeat; [ ] = dose if it differs, or a comment. This is a sample that favours compounds with a hit; in the whole collection about 7.6% have one here. Unless noted, the call rests on the fitted dose curve; in most records, active means well fitted curve in the direction sought with a large enough effect; inconclusive means small, poorly fitted or top-dose-only effect, or another doubt; inactive means no such curve, though single readings can be large; an effect the other way counts as inactive or inconclusive. Potency means the concentration at half of the fitted maximal effect.
SMILES,ERK AVP inh,CRE Fsk mod,TSHR ag,HEK293 cAMP ctrl,Tau filament bind
CCCn1c(SCC(=O)Nc2ccccc2N2CCCCC2)nc2c1c(=O)n(C)c(=O)n2C,18.1%,?,?,1µM*,40.8%
c1cncc(-c2nc(NCc3ccco3)c3ccccc3n2)c1,?,?,?,25.1µM*,-5.7%
COc1ccc2[nH]cc(CCNc3ncncc3-c3ccccc3Cl)c2c1,?,11.3%,?,?,-0.6%
O=S(=O)(c1ccc(SCCO)nc1)N1CCCC1,-15.0%,-13.3%,-3.0%,-7.0%,-0.9%
CCc1nc(SCC(=O)N2CCN(C(=O)c3ccco3)CC2)c2c3c(sc2n1)CCCC3,20µM*,12.3%,-2.6%,21.1%,16.0%
CCOc1ccccc1NC(=O)N1CCCC1C(=O)Nc1ccc(-n2cnnn2)c(C)c1 (stereo not given),5.3%,-8.6%,20µM*,-1.9%,-0.8%
COc1cccc(OCCn2cc(C(=O)c3ccco3)c3ccccc32)c1,-2.3%,17.6%,?,?,11.6%
CC(C)c1nc2sc3c(SCC(=O)NCc4ccco4)ncnc3c2c2c1CCC2,?,?,13.5%,0.8%,-3.4%
CCCn1c(C)nc2c(NCCCN3CCCCC3C)nc(C)nc21 (stereo not given),6.5%,4.3%,1.1%,16.2%,6.0%
CCOC(=O)c1[nH]c(COC(=O)c2ccccc2NC(=O)c2ccco2)c(C(=O)OCC)c1C,?,?,10.1%,24.9%,-10.9%
Cc1cnc(CNc2cc(-c3cccnc3)ncn2)cn1,-15.4%,?,-0.4%,22.5%,-6.2%
Fc1ccc(Nc2ccnc(-c3ccccc3C(F)(F)F)n2)cc1,-12.1%,-6.4%,1.0%,-0.1%,-10.5%
COC(=O)C1OC(=O)C2OC23[C@]2(C)C(O)CC4C(C)(C)C(OC(C)=O)CC(OC(C)=O)[C@@]4(C)C2CC[C@@]13C (stereo not given in full),-14.9%,/,/,/,/
COc1ccc(-c2noc(CSc3nnc(-c4ccncc4)n3-c3ccc(F)cc3)n2)cc1OC,25.1µM*,?,22.4%,26.1%,26.3%
COc1cccc(-c2ccc3ncnc(NCCc4c[nH]c5ccc(OC)cc45)c3c2)c1,-13.1%,1.6%,-1.3%,-26.5%,96.9%
Cn1c(/C(C#N)=C(\O)COc2ccc3ccccc3c2)nc2ccccc21,21.7%,-7.3%,?,15.8µM*,2.7%
COC(=O)NC(c1ccccc1)C(C(=O)OC)C(=O)OC (stereo not given),15.5%[11.5 µM],/,?,?,/
CC1CCC2C(=O)N3C(CCC(C)[C@@H]3c3ccc(Br)cc3)C(=O)N2C1c1ccc(Br)cc1 (stereo not given in full),23.0%[11.5 µM],/,-6.1%[11.4 µM],-4.8%[11.4 µM],/
CCOc1ccc2[nH]c(=O)c(CN(Cc3cccs3)Cc3nnnn3C(C)(C)CC)cc2c1,-14.4%,?,?,20µM*,16.6%
COc1ncc2nc(CCc3ccccc3)c(=O)n(Cc3cccs3)c2n1,16.1%,12.6µM*,?,10µM*,-7.5%
Cn1cccc1C(=O)N1CCC2(CC1)CN(C(=O)Nc1cccc(F)c1)C2,16.2%,-11.5%,2.8%,7.5%,-0.5%
C[C@@H](C(=O)NCC1CC1)[C@H]1C[C@]1(C)[C@H](NC(=O)OCc1ccccc1)c1ccccc1,-6.3%,-12.5%,?,10µM*,0.1%
CCOc1cc(N2CCOCC2)c(OCC)cc1NC(=O)CCS(=O)(=O)c1ccc(Cl)cc1,-7.7%,-3.3%,-8.0%,-0.2%,25.1µM*
CC[C@]1(O)C[C@H]2CN(CCc3c([nH]c4ccccc34)[C@](C(=O)OC)(c3cc4c(cc3OC)N(C=O)[C@H]3[C@@](O)(C(=O)OC)[C@H](OC(C)=O)[C@@]5(CC)C=CCN6CC[C@]43[C@H]65)C2)C1,15.9%,1.26µM*,7.7%,14.9%,-8.7%
[O-][n+]1onc2c1CCC1N(O)C(c3ccccc3)CC21O (stereo not given),-6.3%,3.16µM*,8.2%,3.8%,2.8%
SMILES,ERK AVP inh,CRE Fsk mod,TSHR ag,HEK293 cAMP ctrl,Tau filament bind
CCOc1ccc(CCNc2cc(C)nc3ncnn23)cc1OCC,25.1µM*,?,9.1%,8.7%,10.5%
N#Cc1nc(COc2cccc(Cl)c2)oc1N1CCCC1,-28.0%,14.5%,?,12.6µM*,20.5%
C=CCSC1=C(C#N)C(c2ccccc2Cl)CC(=O)N1 (stereo not given),-14.4%,-2.7%,17.0%,0.9%,-15.2%
Nc1nc(Nc2ccccc2)nc2c1ncn2[C@@H]1O[C@@H](CO)[C@H](O)[C@H]1O,-12.4%,-1.5%,3.2%,-3.8%,11.2%
CCOC(=O)CSc1nc(N)c(C#N)c(-c2ccc(OCC)cc2)c1C#N,0.0%,?,-1.9%[11.4 µM],-0.1%,132.5%
Cc1cc(-c2nc3ccccc3o2)c2ccccc2n1,0.4%,?,8.7%,10.9%,-3.9%
COC(=O)CCC(C)C1CCC2C3C(O)C[C@@H]4CC(O)CC[C@@]4(C)C3CC(O)[C@]12C (stereo not given in full),-2.2%,/,/,/,/
COC(=O)c1ccc(Cn2cnc3c(cnn3-c3ccc(Cl)cc3)c2=O)o1,?,6.31µM*,?,?,31.0%
CCOc1cc(C2CC(=O)N3CN(C4CCCCC4)CSC3=C2C#N)ccc1O (stereo not given),-2.5%,-10.7%,4.7%,17.8%,-19.4%
C[C@@H]1C=C[C@](Cc2ccccc2)(C(=O)NCCc2c[nH]c3ccccc23)N1C(=O)c1ccccc1,-6.6%,-13.5%,?,2.51µM*,4.1%
Nc1ccc(-n2c(N)c(C(=O)NCc3ccc4c(c3)OCO4)c3nc4ccccc4nc32)cc1,-6.3%,12.6µM*,-5.8%,-14.7%,269.7%
Cc1ccc(Cl)cc1N1CCN(C(=O)CCS(=O)(=O)c2cccc3nonc23)CC1,28.8%,?,?,-32.7%,12.6µM*
COc1cc(C2c3c(oc4ccc(C)cc4c3=O)C(=O)N2c2cc(C)ccn2)cc(OC)c1OC (stereo not given),-8.3%,-3.7%,7.9%,1.9%,-11.4%
CC1=C(/C=C/C(C)=C/C=C/C(C)=C/C(=O)Nc2ccc(O)cc2)C(C)(C)CCC1,7.4%,?,-8.5%,-15.4%,3.16µM*
COC(=O)N1CCC2(CC1)CCN(c1ccccn1)CC2,-2.6%,-1.8%,?,?,5.7%
Cc1ccc2cc(C#N)c(NCCNC(=O)C3CC3)nc2c1C,25.1µM*,?,?,25.1µM*,15.9%
CN(c1ccc(C(=O)Nc2nccs2)cc1)S(=O)(=O)c1ccccc1,?,-9.0%,?,31.6µM*,-3.7%

# Source: PubChem (National Center for Advancing Translational Sciences (NCATS))
